Results filed as inconclusive are left out. Active and inactive are the calls of the source. Calls follow the shape of the full dose curve.
target: Vitamin D3 receptor (Homo sapiens) (UniProt P11473); assay: qHTS assay for small molecule antagonists of vitamin D receptor signaling (AID 588541); conditions: HEK293T VDR-UAS-bla, beta-lactamase ratio, antagonist mode; series mostly up to 76.7 µM;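 also: receptor activated by calcitriol during compound treatment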
From the text: NIH Chemical Genomics Center [NCGC]
U.S. Environmental Protection Agency [EPA]
National Institutes of Environmental Health Sciences [NIEHS]
National Toxicology Program [NTP]
The Vitamin D receptor (VDR) is a member of nuclear hormone receptor superfamily and it plays a critical role in calcium homeostasis and bone metabolism. It plays a role in inducing cell differentiation, inhibiting cell growth and in thrombogenicity. So, VDR that mediates these effects represents a pharmacological target in prevention and treatment of hyperproliferative malignancies, such as cancer and psoriasis, cardiovascular, immunological, inflammatory and renal diseases etc.
NCGC Assay Protocol Summary
Using a beta-lactamase reporter-gene under control of Vitamin D receptor (VDR) response element, a cell-based assay [GeneBLAzer (VDR -UAS-bla assay developed by Invitrogen] was used to measure VDR ligands signaling. GeneBLAzer VDR -UAS-bla HEK293T cells were used with assay medium containing 2% charcoal-stripped FBS. The assay was performed in clear bottom black Greiner 1536-well plates. Library compounds were measured for their ability to inhibit the reporter gene activity. Compounds were screened in a titration series in 1536-well format. The fluorescence intensity (405 nm excitation, 460/530 nm emission) was measured using an EnVision plate reader. Data was normalized relative to 1-alpha,25-Dihydroxy vitaminD3 control (50 nM, 100%) and DMSO only wells (basal, 0%). Concentration-response titration points for each compound were fitted to the Hill equation yielding concentrations of half-maximal inhibition (IC50) and maximal response (efficacy) values.
qHTS protocol for VDR beta-lactamase assay in antagonist mode
[Step] [Parameter] [Value] [Description]
1. Reagent; 5 uL; 2000 cells/well
2. Incubation; 37 C for 5 hrs
4. Controls (DMSO); 23 nL,
5. Agonist (Stimulator); 1uL; 1-alpha,25-Dihydroxy vitaminD3 at 50 nM and 3 nM final concentrations
6. Incubation; 37 C for 16 hrs
7. Detection reagent; 1 uL of CCF4-dye
8. Incubation; RT for 2 hrs
9. Detection; Fluorescence; Envision plate reader

Sequence of Vitamin D3 receptor (Homo sapiens) (P11473 whole entry, looked up): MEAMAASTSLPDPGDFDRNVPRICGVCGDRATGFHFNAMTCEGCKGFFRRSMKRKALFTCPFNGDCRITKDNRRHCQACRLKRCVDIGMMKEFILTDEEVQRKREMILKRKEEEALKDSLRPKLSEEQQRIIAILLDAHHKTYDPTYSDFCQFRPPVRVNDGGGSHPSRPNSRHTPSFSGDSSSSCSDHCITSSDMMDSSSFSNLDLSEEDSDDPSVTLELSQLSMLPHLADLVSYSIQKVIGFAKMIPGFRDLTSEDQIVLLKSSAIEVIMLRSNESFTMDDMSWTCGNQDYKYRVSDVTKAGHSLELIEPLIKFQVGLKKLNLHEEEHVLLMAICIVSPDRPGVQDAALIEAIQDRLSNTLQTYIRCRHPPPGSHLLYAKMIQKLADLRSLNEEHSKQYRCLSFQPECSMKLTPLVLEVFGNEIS

Structure (SMILES)	outcome
Cc1ccc(C)c(N)c1	inactive
N#CCc1ccccc1[N+](=O)[O-]	inactive
CC(N)CN (stereo not given)	inactive
Cc1cc(C(=O)O)ccc1[N+](=O)[O-]	inactive
C=CCCCC	inactive
CC/C=C1/OC(=O)c2ccccc21	inactive
Nc1cc(Cl)c([N+](=O)[O-])cc1O	inactive
Cc1cscn1	inactive
O=Cc1ccc(CO)o1	inactive
O=CNc1ccccc1	inactive
CCC1CO1 (stereo not given)	inactive
CCc1ccccc1O	inactive
C=CC(=O)NC(C)C	inactive
CNC(=O)c1ccccc1	inactive
Nc1ccc([N+](=O)[O-])c(N)c1	inactive
c1ccc(Nc2ccccc2)cc1	inactive
O=Cc1ccccc1Cl	inactive
CC(=O)OC(C)C	inactive
CSc1ccc(C=O)cc1	inactive
C=C(C)C1CC=C(C)C(OC(C)=O)C1 (stereo not given)	inactive

Structure (SMILES)	outcome
O=C1CCC(=O)O1	inactive
Cc1cccc2cccnc12	inactive
CC(=O)c1cc(C)oc1C	inactive
O=C1CCCCC1	inactive
C=C(C)C(=O)OCCCCCCCCCC	inactive
CC(C)=CCl	inactive
Cc1cccc([N+](=O)[O-])c1C(=O)O	inactive
Cc1cc([N+](=O)[O-])ccc1N	inactive
Cc1ccc(C(C)(C)C)cc1	inactive
CC(C)Nc1ccccc1	inactive
Cc1ccc(C)c(O)c1	inactive
Cc1c(N)cccc1N	inactive
Cc1c(C(=O)O)cccc1[N+](=O)[O-]	inactive
Cc1cc(C)c(N)cc1C	inactive
CC(=C/C=C/C(C)=C/C=C/C=C(C)/C=C/C=C(C)/C=C/C(=O)O)/C=C/C(=O)O	inactive
CCOc1ccc(NC(C)=O)cc1N	inactive
COc1cccc(N)c1	inactive
CC1=C(/C=C/C(C)=C/C=C/C(C)=C\C=O)C(C)(C)CCC1	inactive
COC(=O)CCCC(=O)OC	inactive
CCCCC(CC)COCC1CO1 (stereo not given)	inactive

Reference: PubChem BioAssay (NCATS)
